For assay [1], the target named is 6-phosphogluconate dehydrogenase, decarboxylating (Homo sapiens) (UniProt P52209). Put plainly: inhibition of human phosphogluconate dehydrogenase – biochemical, recombinant enzyme, NADPH absorbance, primary screen (AID 1159550;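 active means at least 20% inhibition of 6-phosphogluconate dehydrogenase activity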). The settings on record: recombinant 6PGD, NADPH absorbance 341 nm; at 10 µM; stronger effect = higher value.
Assay [2] can be described thus: viability loss with induced miR-34 in A549 – imaging, A549 dox-inducible miR-34, nuclei and caspase counts, primary screen (AID 1347080). The settings on record: A549 miR-34 inducible, Hoechst nuclei count, 48 h.
Assay [3] is described as follows: galactose survival enhancers in mitochondrial complex I cybrids – cell-based, galactose medium, ATP luminescence, primary screen (AID 1645843;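 active means z-score of at least 1.8 in each of two replicates, scored against plate mean and spread of sample wells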;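 further: positive z means more ATP and so rescue of galactose-driven cybrid death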). Particulars: complex I mutant cybrid cells, 72 h, stronger effect = higher value.
A short description of assay [4]: blockers of polyQ-driven CASP3 activation – cell-based (AID 1583). The settings on record: polyglutamine-induced caspase-3 activation, cell assay; stronger effect = higher value;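 tested at 10 µM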.
Assay [5] can be described thus: yeast 75Q aggregation reduction – 75Q-TubU reporter (AID 1593). Particulars: Yeast 75Q polyglutamine aggregation reporter.
Assay [6] in a line: restoration of touch response, mutant HTT neurons – whole organism, C. elegans mechanosensory neurons, N-terminal huntingtin (AID 1599). Particulars: C. elegans polyQ-huntingtin mechanosensory neurons, stronger effect = higher value.
Assay [7] is described as follows: blockers of cytochrome c efflux from mitochondria – biochemical, purified mitochondria (AID 1603).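 Further: mouse liver mitochondria challenged with calcium chloride; signal normalized to the plate average as 100%.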 Particulars: stronger effect = lower value.
Assay [8] in a line: polyglutamine aggregate formation blockers (AID 1604). Particulars: polyglutamine-induced protein aggregation inhibition assay; stronger effect = higher value; tested at 2.5 µM.
Assay [9] can be described thus: glutamate transport activators, MN-1 cells, MN-1 cell line (AID 1612).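 Further: tested at 1 µM final; 0% = mean of DMSO vehicle wells on each plate; positive means more glutamate uptake than control and negative means less.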 The settings on record: MN-1 motor neuron cells, stronger effect = higher value.
The nature of assay [10]: 75Q-TubH aggregate inhibition, S. cerevisiae, yeast (AID 1616). The settings on record: S. cerevisiae 75Q-TubH polyglutamine aggregation suppression; stronger effect = higher value.
A short description of assay [11]: P. berghei load reduction in hepatocytes – cell-based, HepG2, luciferase luminescence, HepG2 viability, primary screen (AID 624349; in the data active means parasite load remaining mostly below about 12%, no sharp cut-off; inactive means mostly above about 10%;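 further: 100% = mean of DMSO negative control wells on the same plate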). The settings on record: P. berghei liver stage in HepG2, luciferase luminescence, concentration not given here; parasite load remaining: stronger effect = lower value; viability: measured here: HepG2 viability without parasites.
Assay [12] addresses Mitogen-activated protein kinase 7 (Homo sapiens) (UniProt Q13164). Put plainly: Gal4-ERK5 driven luciferase induction – cell-based, HTS, primary screen (AID 1508626;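 active means luciferase signal above three times the same-plate solvent-only control wells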;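 further: luciferase driven by Gal4-ERK5 fusion binding five Gal4 sites before minimal TATA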). Particulars: HeLa Gal4-ERK5 transactivation, 18 h, at 5 µM, stronger effect = higher value.
Assay [13] can be described thus: viability loss in pontine glioma line – cell-based, SU-DIPG-XVII, MIPE5.0, CellTiter-Glo, qHTS, dose response (AID 1347060; cut-off not given, nearly all actives have AC50 up to about 26 µM;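 on AC50: cells exposed to compound for 48 hours before viability readout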). The settings on record: CellTiter-Glo ATP luminescence.
Assay [14] is described as follows: viability loss in pontine glioma line – cell-based, SU-DIPG-XIII, MIPE4.0, CellTiter-Glo, qHTS, dose response (AID 1347061; cut-off not given, nearly all actives have AC50 up to about 37 µM;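 further: cells exposed to compound for 48 hours before readout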). Particulars: CellTiter-Glo ATP luminescence.
The nature of assay [15]: viability loss in pontine glioma line – cell-based, JHH-DIPG-1, MIPE4.0, CellTiter-Glo, qHTS, dose response (AID 1347062; cut-off not given, nearly all actives have AC50 up to about 27 µM). Particulars: JHH-DIPG-1 viability, CellTiter-Glo ATP luminescence.
Assay [16] is described as follows: viability loss in pontine glioma line – cell-based, SU-DIPG-IV, MIPE4.0, CellTiter-Glo, qHTS, dose response (AID 1347063; cut-off not given, nearly all actives have AC50 up to about 30 µM;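 further: compound exposure lasted 48 hours before the viability readout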). The settings on record: CellTiter-Glo ATP luminescence.
Assay [17] can be described thus: JHH-DIPG-1 glioma cell viability, MIPE5.0 library, CellTiter-Glo luminescence, qHTS (AID 1347067; cut-off not given, nearly all actives have AC50 up to about 26 µM;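 further: cells exposed to compound for 48 hours before readout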). Particulars: JHH-DIPG-1 glioma viability, CellTiter-Glo ATP luminescence.
Assay [18] can be described thus: MELAS cybrid and Rieske KO viability enhancers – cell-based, MELAS cybrids, Rieske KO mouse fibroblasts, CellTiter-Glo, primary screen (AID 1508586;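 active means mean z-score across replicates of 1.96 or higher in either the MELAS or the Rieske mutant cell line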;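 further: z relative to plate mean and SD of compound and empty wells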). The settings on record: low glucose.
Where [19] appears, read: stronger effect = lower value, cell number ratio, induced over uninduced.
Where [20] appears, read: measured here: relative caspase fold change +Dox/-Dox.
Setting [21] is: measured here: total cells with miR-34 induction, stronger effect = lower value.
[22] abbreviates: measured here: total cells without miR-34 induction.
The mark [23] stands for this setting: MELAS cybrid survival, CellTiter-Glo 48 h, stronger effect = higher value.
Where [24] appears, read: Rieske KO mouse fibroblast survival, CellTiter-Glo 72 h.

Several values for one entry are separate records, joined by “and”; a condition that tells them apart may be missing. Identical values can stand only once. Results filed as inconclusive are left out. For some of these results: Results with a measured potency or affinity are listed apart. The source holds several records for some structures; these can differ, active in one and inactive in another. Activity calls are given as the source filed them.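 How the source made its calls, unless noted: active means compounds whose cell count with miR-34 switched on is under 0.7 times the count with it off; inactive means the rest.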

Chain of Mitogen-activated protein kinase 7 (Homo sapiens) (Q13164 whole entry, looked up, the tested form may be a part): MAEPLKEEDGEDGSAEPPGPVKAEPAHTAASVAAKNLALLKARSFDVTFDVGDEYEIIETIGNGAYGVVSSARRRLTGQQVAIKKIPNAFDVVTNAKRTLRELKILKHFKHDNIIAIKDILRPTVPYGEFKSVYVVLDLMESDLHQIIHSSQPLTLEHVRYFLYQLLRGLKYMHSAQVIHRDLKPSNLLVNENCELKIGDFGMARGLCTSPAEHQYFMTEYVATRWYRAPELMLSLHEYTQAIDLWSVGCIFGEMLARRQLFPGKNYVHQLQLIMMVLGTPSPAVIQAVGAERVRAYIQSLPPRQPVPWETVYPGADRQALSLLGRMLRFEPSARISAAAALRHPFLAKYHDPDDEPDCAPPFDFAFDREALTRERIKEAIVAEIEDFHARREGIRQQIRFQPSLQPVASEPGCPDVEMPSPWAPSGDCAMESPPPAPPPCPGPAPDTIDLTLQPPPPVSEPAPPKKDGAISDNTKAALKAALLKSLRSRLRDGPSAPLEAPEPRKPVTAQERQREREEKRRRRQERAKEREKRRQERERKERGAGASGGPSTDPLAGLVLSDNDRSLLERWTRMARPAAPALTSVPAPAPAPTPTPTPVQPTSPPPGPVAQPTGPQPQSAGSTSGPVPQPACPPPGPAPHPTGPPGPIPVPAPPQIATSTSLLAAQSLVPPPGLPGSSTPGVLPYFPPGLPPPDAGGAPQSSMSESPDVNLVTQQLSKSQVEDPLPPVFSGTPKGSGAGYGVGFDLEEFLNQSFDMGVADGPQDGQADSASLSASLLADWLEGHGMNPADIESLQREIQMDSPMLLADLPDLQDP
Chain of 6-phosphogluconate dehydrogenase, decarboxylating (Homo sapiens) (P52209 whole entry, looked up): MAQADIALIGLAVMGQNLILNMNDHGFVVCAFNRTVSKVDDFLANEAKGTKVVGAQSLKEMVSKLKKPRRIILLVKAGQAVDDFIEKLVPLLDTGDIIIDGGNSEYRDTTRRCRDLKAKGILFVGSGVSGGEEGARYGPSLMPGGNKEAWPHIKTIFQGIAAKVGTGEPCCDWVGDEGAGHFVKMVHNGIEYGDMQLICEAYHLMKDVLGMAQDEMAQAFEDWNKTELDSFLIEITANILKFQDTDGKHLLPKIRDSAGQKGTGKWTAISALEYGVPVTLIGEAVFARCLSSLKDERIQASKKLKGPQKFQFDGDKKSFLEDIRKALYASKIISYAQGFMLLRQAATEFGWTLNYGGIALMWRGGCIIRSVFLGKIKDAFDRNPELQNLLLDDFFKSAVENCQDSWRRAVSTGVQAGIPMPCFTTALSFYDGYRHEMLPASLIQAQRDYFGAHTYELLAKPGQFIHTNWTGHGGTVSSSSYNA

In the case of `O=C(O)c1cc(=O)c2ccc(Cl)cc2[nH]1`, the inhibition in assay [1] is 15.5% (inactive). The fold change in assay [2] (setting [19]) was 0.965 (inactive); in assay [2] (setting [20]), 1.21. For the same molecule, the cell count in assay [2] (setting [21]) was found to be 8410; in assay [2] (setting [22]) it was 8710. In addition, in [3], the z-score is -0.2 (inactive).

For `O=C(O)c1cc(=O)c2ccccc2[nH]1`, the inhibition in assay [4] is -5.47%; in assay [1] it was 9.19% (inactive). Moreover, in [5], the score is 1.02. The same molecule had a rescue above control in assay [6] of 12.3. Moreover, the cytochrome c release ratio in assay [7] is 0.92. This molecule returned an inhibition of aggregation in assay [8] of 69.7%. Further, in assay [9], the glutamate uptake change was -1.73%. This molecule also showed an aggregation suppression score in assay [10] of 0.981. Also, in assay [11], the parasite load remaining is 196% (inactive). In [11], the viability turned out to be 68.4%. Further, the fold change in [2] (setting [19]) is 1.09 (inactive) and 0.962 (inactive); in assay [2] (setting [20]) it was 0.635 and 0.733. The cell count was 10600 and 8100 in assay [2] (setting [21]); 9680 and 8420 in [2] (setting [22]). The luciferase signal in [12] was 40 AU (inactive). Moreover, in assay [3], the z-score is 0.335 (inactive) and 0.005 (inactive).

On to `C=C(C)[C@@H]1CC[C@]2(C(=O)O)CC[C@]3(C)[C@H](CC[C@@H]4[C@@]5(C)CC[C@H](O)C(C)(C)[C@@H]5CC[C@]43C)[C@@H]12`, for which the parasite load remaining in assay [11] was -8.09% (active) and 64% (inactive). In assay [11], the viability is 99.2% and 78.2%. In assay [1], the inhibition is 0.445% (inactive). Moreover, the half-maximal activity concentration (AC50) in assay [13] was 20.9 µM (active). For the same molecule, the result in assay [14], in assay [15], in assay [16] and in assay [17] was inactive. The fold change in assay [2] (setting [19]) is 0.792 (inactive) and 1.12 (inactive); in [2] (setting [20]), 1.41 and 0.964. Also, the cell count in [2] (setting [21]) was 5780 and 2010; in assay [2] (setting [22]) it was 7300 and 1790. In assay [12], the luciferase signal is 64 AU (inactive).

On to `CC(=O)[C@H]1CC[C@H]2[C@@H]3CCC4=CC(=O)CC[C@]4(C)[C@H]3CC[C@]12C`, for which, in assay [1], the inhibition is 14.1% (inactive). For the same molecule, the AC50 in assay [14] was 1.87 µM (active). Besides, the molecule was called inactive in assay [15]. In addition, the fold change was 1.08 (inactive) and 0.812 (inactive) and 0.853 (inactive) in assay [2] (setting [19]); 0.82 and 1.33 and 1.49 in assay [2] (setting [20]). In addition, the cell count in assay [2] (setting [21]) was 8120 and 7150 and 6560; in assay [2] (setting [22]), 7520 and 8800 and 7700. Moreover, the z-score was -0.398 (inactive) and 0.245 (inactive) in assay [18] (setting [23]); -0.301 and 1.24 in assay [18] (setting [24]); -0.485 (inactive) and -1.04 (inactive) in [3]. In addition, the luciferase signal in assay [12] is 28 AU (inactive).

For `C[C@H](CCC(=O)O)[C@H]1CC[C@H]2[C@@H]3[C@H](O)C[C@@H]4C[C@H](O)CC[C@]4(C)[C@H]3CC[C@]12C`, in assay [11], the parasite load remaining was 42% (inactive) and 91.9% (inactive). In addition, the viability in assay [11] is 46.4% and 85.3%. For the same molecule, in assay [1], the inhibition is -1.04% (inactive). Besides, the outcome in assay [13], in assay [14], in assay [15], in assay [16] and in assay [17] was inactive. The fold change in assay [2] (setting [19]) was 0.917 (inactive); in assay [2] (setting [20]) it was 1.03. The cell count stood at 9290 in assay [2] (setting [21]) and 10100 in assay [2] (setting [22]). Also, the z-score in assay [18] (setting [23]) was 0.377 (inactive); in assay [18] (setting [24]), -0.0721. In assay [12], the luciferase signal was 112 AU (inactive).

The record behind these values is PubChem BioAssay.
